Results: PubChem BioAssay (Tox21)
Results filed as inconclusive are left out. Where a call stands in place of a potency, no number is given. Activity calls are given as the source filed them. Calls come from the whole dose curve; as a rule, active = well fitted cell-killing curve with a large enough effect in the repeat runs; inconclusive = weak or mixed curves, or effect the other way; inactive = flat fitted curve, though single readings scatter.

assay: qHTS assay to identify small molecule agonists of the constitutive androstane receptor (CAR) signaling pathway - cell viability counter screen (AID 1224836); conditions: HepG2-CYP2B6-hCAR viability, CellTiter-Fluor, 23 h, PK11195 added to every well; series mostly up to 92.4 µM
Summary of the method: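 HepG2 cells stably carrying hCAR and a CYP2B6-2.2kb reporter; 15-concentration compounds plus PK11195 (final 0.75 uM), 23 hr at 37 C/5% CO2. Viability read by CellTiter-Fluor fluorescence.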
Note: nearly all actives have a fitted effect of over 45% in size.

Row | SMILES | Potency
1 | OCC(O)CCl (stereo not given) | inactive
2 | CNCC(O)c1ccc(O)cc1 (stereo not given) | inactive
3 | Cl[C@H]1OCCO[C@@H]1Cl | inactive
4 | O=C(O)CCCc1ccc(N(CCCl)CCCl)cc1 | inactive
5 | N#CN=C(N)N | inactive
6 | N#Cc1cccc(C#N)c1 | inactive
7 | COC(C)(C)CCCC(C)C/C=C/C(C)=C/C(=O)OC(C)C (stereo not given) | inactive
8 | Nc1cccc(Cl)c1 | inactive
9 | Clc1cnc(Oc2ccc(Oc3ncc(Cl)cc3Cl)cc2)c(Cl)c1 | inactive
10 | Cc1cc(O)ccc1Cl | inactive
11 | C=CCN=C=S | inactive
12 | Cc1ccc(O)c(C)c1 | inactive
13 | CSc1nnc(C(C)(C)C)c(=O)n1N | inactive
14 | Cc1cc(Cl)ccc1OC(C)C(=O)O (stereo not given) | inactive
15 | O=[N+]([O-])c1ccc(Cl)c(Cl)c1 | inactive
16 | FC(F)(F)c1ccc(Cl)cc1 | inactive
17 | CNC(=O)Oc1cccc2ccccc12 | inactive
18 | Sc1ccccc1 | inactive
19 | CNC(=O)O/N=C/C(C)(C)S(C)=O (stereo not given) | inactive
20 | CCNc1nc(Cl)nc(NC(C)C)n1 | inactive
21 | O=[N+]([O-])c1cc([As](=O)(O)O)ccc1O | inactive
22 | O=C(O)Cc1ccccc1 | inactive
23 | CN(C)C(=O)Nc1cccc(C(F)(F)F)c1 | inactive
24 | CC(C)c1cccc(C(C)C)c1O | inactive
25 | CNC(=O)O/N=C/C(C)(C)SC | inactive
26 | CC(C)CCCCCCOC(=O)c1ccccc1C(=O)OCCCCCCC(C)C | inactive
27 | C=CC#N | inactive
28 | O=C(O)C1C(C(=O)O)C2(Cl)C(Cl)=C(Cl)C1(Cl)C2(Cl)Cl (stereo not given) | inactive
29 | Cc1cccc(N)c1 | inactive
30 | CN(C)NC(=O)CCC(=O)O | inactive

assay: qHTS assay to identify small molecule antagonists of the constitutive androstane receptor (CAR) signaling pathway - cell viability counter screen (AID 1224837); conditions: HepG2-CYP2B6-hCAR viability, CellTiter-Fluor, 23 h, co-treated with 50 nM CITCO; series mostly up to 92.4 µM
Summary of the method: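 Read-out: CellTiter-Fluor fluorescence after 23 hr at 37 C/5% CO2. Cells: HepG2 double-stable for hCAR and CYP2B6-2.2kb. Compounds tested at 15 concentrations in the presence of CITCO, final concentration 50 nM.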

Row | SMILES | Potency
31 | OCC(O)CCl (stereo not given) | inactive
32 | CNCC(O)c1ccc(O)cc1 (stereo not given) | inactive
33 | Cl[C@H]1OCCO[C@@H]1Cl | inactive
34 | O=C(O)CCCc1ccc(N(CCCl)CCCl)cc1 | inactive
35 | N#CN=C(N)N | inactive
36 | N#Cc1cccc(C#N)c1 | inactive
37 | COC(C)(C)CCCC(C)C/C=C/C(C)=C/C(=O)OC(C)C (stereo not given) | inactive
38 | Nc1cccc(Cl)c1 | inactive
39 | Clc1cnc(Oc2ccc(Oc3ncc(Cl)cc3Cl)cc2)c(Cl)c1 | inactive
40 | Cc1cc(O)ccc1Cl | inactive
41 | C=CCN=C=S | inactive
42 | Cc1ccc(O)c(C)c1 | inactive
43 | CSc1nnc(C(C)(C)C)c(=O)n1N | inactive
44 | Cc1cc(Cl)ccc1OC(C)C(=O)O (stereo not given) | inactive
45 | O=[N+]([O-])c1ccc(Cl)c(Cl)c1 | inactive
46 | FC(F)(F)c1ccc(Cl)cc1 | inactive
47 | CNC(=O)Oc1cccc2ccccc12 | inactive
48 | Sc1ccccc1 | inactive
49 | CNC(=O)O/N=C/C(C)(C)S(C)=O (stereo not given) | inactive
50 | CCNc1nc(Cl)nc(NC(C)C)n1 | inactive
51 | O=[N+]([O-])c1cc([As](=O)(O)O)ccc1O | inactive
52 | O=C(O)Cc1ccccc1 | inactive
53 | CN(C)C(=O)Nc1cccc(C(F)(F)F)c1 | inactive
54 | CC(C)c1cccc(C(C)C)c1O | inactive
55 | CNC(=O)O/N=C/C(C)(C)SC | inactive
56 | CC(C)CCCCCCOC(=O)c1ccccc1C(=O)OCCCCCCC(C)C | inactive
57 | C=CC#N | inactive
58 | O=C(O)C1C(C(=O)O)C2(Cl)C(Cl)=C(Cl)C1(Cl)C2(Cl)Cl (stereo not given) | inactive
59 | Cc1cccc(N)c1 | inactive
60 | CN(C)NC(=O)CCC(=O)O | inactive
